# According to PubChem BioAssay:
# Active and inactive are the calls of the source.
# What was measured:
# [1] = molecular target: Albumin (Bos taurus) (UniProt P02769); test: bovine serum albumin binders on microarray, profiling panel, artefact control for SMM control protein annotation, biochemical, small-molecule microarray, Alexa647 label, 635/667 nm fluorescence (AID 1118); details: BSA-A647 binding, fluorescence 635 nm, higher = more signal;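 also: score merges 667 nm emission intensity and signal-to-noise per printed compound spot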
# Chain of Albumin (Bos taurus) (P02769 whole entry, looked up): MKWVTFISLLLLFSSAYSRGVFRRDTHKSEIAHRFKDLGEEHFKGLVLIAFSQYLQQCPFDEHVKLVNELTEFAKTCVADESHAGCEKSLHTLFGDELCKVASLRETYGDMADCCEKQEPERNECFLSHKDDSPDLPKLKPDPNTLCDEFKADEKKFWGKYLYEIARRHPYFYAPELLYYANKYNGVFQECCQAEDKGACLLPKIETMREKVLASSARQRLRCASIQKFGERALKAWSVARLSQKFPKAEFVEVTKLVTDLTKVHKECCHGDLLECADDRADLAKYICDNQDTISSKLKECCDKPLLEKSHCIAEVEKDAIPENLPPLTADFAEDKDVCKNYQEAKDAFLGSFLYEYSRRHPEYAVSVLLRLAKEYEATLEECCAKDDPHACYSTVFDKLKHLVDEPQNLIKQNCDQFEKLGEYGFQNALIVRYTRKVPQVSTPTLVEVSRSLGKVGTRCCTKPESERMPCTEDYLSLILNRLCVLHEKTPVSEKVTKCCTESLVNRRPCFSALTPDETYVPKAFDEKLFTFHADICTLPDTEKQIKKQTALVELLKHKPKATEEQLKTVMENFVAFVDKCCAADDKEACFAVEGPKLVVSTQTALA
# [2] = small-molecule microarray binders of probe aXIP, primary screen, biochemical, NeuroSMM set, 635/667 nm fluorescence (AID 1119); details: higher = more signal, called active from +8 up or from −8 down;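 also: probe is the protein aXip251-270 applied at 1 µg/mL to compound-printed slides; binding of probe to printed compounds measured as 667 nm fluorescence plus signal to noise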
# [3] = small-molecule binders of probe aNOTCH3, primary screen, biochemical, small-molecule microarray, 635/667 nm fluorescence (AID 1120); details: higher = more signal;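 also: probe is a biotin-tagged antibody raised against NOTCH3 rather than NOTCH3 protein; score merges spot fluorescence near 667 nm with spot signal to noise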
# [4] = small-molecule binders of probe aNOTCH2, primary screen, biochemical, small-molecule microarray, 635/667 nm fluorescence (AID 1121); details: higher = more signal;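 also: score merges feature fluorescence read at 667 nm with its signal to noise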
# [5] = molecular target: Carbonic anhydrase 2 (Homo sapiens) (UniProt P00918); test: CAII small-molecule binders, profiling panel, biochemical, small-molecule microarray, Alexa647-labelled CAII (AID 1122); details: CAII-A647 binding fluorescence, higher = more signal
# [6] = COS7 lysate on small-molecule microarray, probe aHis, 635 nm (AID 1123); details: COS7 cell lysate, fluorescence, higher = more signal;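 also: z-score combines 667nm fluorescence intensity with signal-to-noise per printed compound spot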
# [7] = compound binding in COS7 lysate, probe aLAP1, primary screen, cell lysate, small-molecule microarray (AID 1124); details: probe aLAP1, fluorescence, higher = more signal;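 also: lysate comes from COS7 cells expressing LAP1 and is applied at 0.3 µg/mL; score merges spot fluorescence near 667 nm with signal-to-noise over triplicate slides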
# [8] = system: Sam68 (KHDRBS1); test: Sam68 small-molecule binders, primary screen, biochemical, small-molecule microarray, 635 nm fluorescence (AID 1125); details: small-molecule microarray binding, higher = more signal;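 also: score merges 667 nm channel intensity with signal to noise over triplicate slides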
# [9] = system: Chordin-like protein 2 (CHRDL2); test: CHRDL2 small-molecule binders, primary screen, biochemical, small-molecule microarray, 635 nm fluorescence (AID 1126); details: small-molecule microarray binding, fluorescence 635 nm; higher = more signal;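 also: printed compound slides probed with Chrdl2 protein at 4 µg/mL for 1 h at 4 C; score merges 667 nm emission intensity with signal to noise over three replicate slides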
# [10] = molecular target: Concanavalin-A (Canavalia ensiformis) (UniProt P02866); test: ConA small-molecule binders, primary screen, artefact control for SMM control protein annotation, biochemical, small-molecule microarray, Alexa647 label, 635 nm (AID 1127); details: ConA-A647 binding fluorescence, higher = more signal;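 also: z combines 667 nm emission intensity with signal-to-noise across three replicate slides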
# Chain of Concanavalin-A (Canavalia ensiformis) (P02866 whole entry, looked up): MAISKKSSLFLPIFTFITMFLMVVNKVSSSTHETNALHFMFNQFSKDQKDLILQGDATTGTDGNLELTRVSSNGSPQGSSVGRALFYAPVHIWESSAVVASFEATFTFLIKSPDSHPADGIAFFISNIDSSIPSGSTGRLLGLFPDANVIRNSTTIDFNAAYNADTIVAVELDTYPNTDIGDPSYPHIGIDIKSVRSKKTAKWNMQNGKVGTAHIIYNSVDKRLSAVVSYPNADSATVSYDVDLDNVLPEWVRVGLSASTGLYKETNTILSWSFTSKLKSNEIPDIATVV
# [11] = anti-His antibody binders, primary screen, artefact control for SMM control protein annotation, biochemical, small-molecule microarray, 635 nm fluorescence (AID 1128); details: anti-His Alexa647 antibody binding, higher = more signal;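 also: score merges feature fluorescence with signal-to-noise for each printed compound spot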
# [12] = system: Human papillomavirus type 1a E7 protein (residues 1-88); test: HPV1a E7 small-molecule binders, primary screen, biochemical, small-molecule microarray, residues 1-88, 635 nm (AID 1129); details: small-molecule microarray binding, fluorescence 635 nm; higher = more signal
# [13] = molecular target: Focal adhesion kinase 1 (Homo sapiens) (UniProt Q05397); test: small-molecule microarray binders of FAK, primary screen, biochemical, 635/667 nm fluorescence, BSA, DTT (AID 1130); details: PTK2 binding, 635 nm fluorescence, higher = more signal;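 also: composite of spot emission at 667 nm and signal to noise over triplicate slides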
# Chain of Focal adhesion kinase 1 (Homo sapiens) (Q05397 whole entry, looked up): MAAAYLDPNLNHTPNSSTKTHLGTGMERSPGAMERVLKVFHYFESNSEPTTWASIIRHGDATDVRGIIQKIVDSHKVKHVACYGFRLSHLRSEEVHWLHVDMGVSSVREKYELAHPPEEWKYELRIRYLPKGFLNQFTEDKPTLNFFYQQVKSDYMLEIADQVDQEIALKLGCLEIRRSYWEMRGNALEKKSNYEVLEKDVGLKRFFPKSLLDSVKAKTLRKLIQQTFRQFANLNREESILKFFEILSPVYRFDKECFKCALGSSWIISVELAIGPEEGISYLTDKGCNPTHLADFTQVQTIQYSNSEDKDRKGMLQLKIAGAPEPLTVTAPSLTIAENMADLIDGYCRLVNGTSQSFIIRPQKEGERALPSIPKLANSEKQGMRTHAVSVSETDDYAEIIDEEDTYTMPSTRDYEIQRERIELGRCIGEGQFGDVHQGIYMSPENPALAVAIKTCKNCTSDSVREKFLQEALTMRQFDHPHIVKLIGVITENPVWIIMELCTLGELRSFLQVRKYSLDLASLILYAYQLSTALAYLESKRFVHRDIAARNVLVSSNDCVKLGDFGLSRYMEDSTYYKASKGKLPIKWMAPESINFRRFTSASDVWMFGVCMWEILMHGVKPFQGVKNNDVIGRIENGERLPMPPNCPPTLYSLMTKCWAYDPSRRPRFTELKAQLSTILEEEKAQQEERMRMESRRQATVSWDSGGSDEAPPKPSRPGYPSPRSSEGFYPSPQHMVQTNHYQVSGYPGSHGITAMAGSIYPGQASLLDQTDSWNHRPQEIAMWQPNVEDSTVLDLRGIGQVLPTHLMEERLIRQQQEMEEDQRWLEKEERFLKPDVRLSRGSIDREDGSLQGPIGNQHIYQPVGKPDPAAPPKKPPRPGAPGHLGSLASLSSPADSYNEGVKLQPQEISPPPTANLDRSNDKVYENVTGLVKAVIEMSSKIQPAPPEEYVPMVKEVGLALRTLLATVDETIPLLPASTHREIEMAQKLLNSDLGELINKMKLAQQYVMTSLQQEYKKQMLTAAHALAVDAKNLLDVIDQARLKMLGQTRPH
# [14] = system: Fibrinogen (Alexa647-labelled); test: fibrinogen binders on compound microarrays, profiling panel, artefact control for SMM control-protein annotation, biochemical, small-molecule microarray, 635/667 nm fluorescence (AID 1131); details: fibrinogen-A647 binding fluorescence, higher = more signal;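 also: z-score merges 667 nm fluorescence with per-spot signal-to-noise over triplicate slides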
# [15] = molecular target: Follistatin (Homo sapiens) (UniProt P19883); test: follistatin binders on small-molecule microarrays, primary screen, biochemical, small-molecule microarray, 635/667 nm fluorescence (AID 1132); details: FST binding, 635 nm fluorescence, higher = more signal
# Chain of Follistatin (Homo sapiens) (P19883 whole entry, looked up): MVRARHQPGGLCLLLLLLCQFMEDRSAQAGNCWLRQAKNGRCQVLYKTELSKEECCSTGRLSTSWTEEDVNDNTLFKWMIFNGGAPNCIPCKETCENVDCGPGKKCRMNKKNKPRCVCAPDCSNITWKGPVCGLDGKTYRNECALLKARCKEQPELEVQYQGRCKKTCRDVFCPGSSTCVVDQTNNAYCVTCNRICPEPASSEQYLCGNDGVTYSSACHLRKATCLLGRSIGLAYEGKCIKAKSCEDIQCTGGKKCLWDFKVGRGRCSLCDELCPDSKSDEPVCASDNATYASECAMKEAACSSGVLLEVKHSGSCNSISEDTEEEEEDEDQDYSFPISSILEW
# [16] = molecular target: Fibroblast growth factor 2 (Homo sapiens) (UniProt P09038); test: FGF2 binders on small-molecule microarrays, primary screen, biochemical, small-molecule microarray, 635/667 nm fluorescence (AID 1133); details: small-molecule microarray binding, FGF2, fluorescence 635/667; higher = more signal
# Chain of Fibroblast growth factor 2 (Homo sapiens) (P09038 whole entry, looked up): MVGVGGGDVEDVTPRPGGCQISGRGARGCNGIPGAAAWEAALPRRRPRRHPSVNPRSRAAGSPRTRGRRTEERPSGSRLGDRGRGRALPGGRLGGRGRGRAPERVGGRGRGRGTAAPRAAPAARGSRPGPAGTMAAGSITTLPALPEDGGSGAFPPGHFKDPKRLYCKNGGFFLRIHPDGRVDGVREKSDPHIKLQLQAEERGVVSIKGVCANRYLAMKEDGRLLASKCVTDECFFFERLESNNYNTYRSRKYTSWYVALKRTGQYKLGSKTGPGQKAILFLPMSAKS
# [17] = mitochondrial membrane potential change in A549 cells, profiling panel, cell-based, JC-1 fluorescence, basal, 24 h, 100 nL (AID 1138); details: higher = more signal;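 also: A549 lung adenocarcinoma cells under basal conditions with no added stimulus; test concentration not given here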
# [18] = system: Lefty1; test: Lefty1 binders on small-molecule microarrays, primary screen, biochemical, small-molecule microarray, 635/667 nm fluorescence (AID 1139); details: small-molecule microarray binding, fluorescence 635/667; higher = more signal
# [19] = system: wheat germ agglutinin (Triticum aestivum), Alexa647-labelled; test: wheat germ agglutinin binders on compound microarrays, profiling panel, artefact control for SMM control-protein annotation, biochemical, small-molecule microarray, 635/667 nm fluorescence (AID 1140); details: WGA-A647 binding, 635 nm fluorescence, higher = more signal;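 also: score merges 667 nm feature emission with signal to noise over triplicate slides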
# [20] = molecular target: Luciferin 4-monooxygenase (Photinus pyralis) (UniProt P08659); test: firefly luciferase enzyme inhibitors, primary screen, biochemical, luminescence, purified enzyme, 2006 set (AID 1141); details: SteadyGlo luminescence, 30 min, higher = more signal, called active from +8 up or from −8 down;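 also: cell-free assay with purified firefly luciferase at 100 ng per well in PBS; test concentration not given here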
# Chain of Luciferin 4-monooxygenase (Photinus pyralis) (P08659 whole entry, looked up): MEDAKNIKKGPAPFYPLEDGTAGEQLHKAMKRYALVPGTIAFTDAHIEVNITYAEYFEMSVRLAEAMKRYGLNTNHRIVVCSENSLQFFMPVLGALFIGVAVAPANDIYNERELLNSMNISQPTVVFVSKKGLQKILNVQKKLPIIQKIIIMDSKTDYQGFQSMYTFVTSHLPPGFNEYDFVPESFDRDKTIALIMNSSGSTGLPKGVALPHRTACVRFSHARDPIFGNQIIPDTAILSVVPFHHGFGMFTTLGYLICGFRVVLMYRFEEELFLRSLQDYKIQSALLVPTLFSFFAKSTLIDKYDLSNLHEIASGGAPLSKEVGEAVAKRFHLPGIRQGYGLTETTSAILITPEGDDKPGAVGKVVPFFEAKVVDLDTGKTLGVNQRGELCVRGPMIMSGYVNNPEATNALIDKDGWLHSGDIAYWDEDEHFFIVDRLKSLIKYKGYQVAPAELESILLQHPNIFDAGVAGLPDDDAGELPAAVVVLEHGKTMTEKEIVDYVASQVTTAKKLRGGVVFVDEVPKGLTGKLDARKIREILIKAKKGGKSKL
SMILES,composite z-score [1],composite Z-score [2],composite z-score [3],composite z-score [4],composite z-score [5],composite z-score [6],composite z-score [7],composite z-score [8],composite z-score [9],composite z-score [10],composite z-score [11],composite z-score [12],composite z-score [13],composite z-score [14],composite z-score [15],composite z-score [16],z-score [17],composite z-score [18],composite z-score [19],z-score [20]
COC(=O)C(CC#Cc1ccc2c(c1)[C@]1(C(=O)N2)[C@H](C(=O)N2CCN(c3ncccn3)CC2)[C@H]2C(=O)O[C@H](c3ccccc3)[C@H](c3ccccc3)N2[C@@H]1c1ccc(O)cc1)C(=O)OC,-0.542,0.939 (inactive),0.972,0.279,0.636,2.38,0.97,1.28,1.08,1.21,1.19,1.25,0.904,0.951,1.43,1.57,-0.877,1.03,1.36,-0.178 (inactive)
C=CCNC(=O)[C@@H]1[C@H]2C(=O)O[C@H](c3ccccc3)[C@H](c3ccccc3)N2[C@H](c2ccc(OCCO)cc2)[C@@]12C(=O)N(C(=O)OCCOC)c1ccccc12,0.258,1.01 (inactive),-0.0362,-0.0432,0.589,2.37,0.67,1.29,0.389,1.03,1.25,1.19,0.986,0.61,1.29,1.26,1.11,0.581,0.539,0.36 (inactive)
COc1c(C)cc(-c2nc(-c3ccccc3)c3c(c2C)CO[Si]3(C(C)C)C(C)C)cc1C,-0.116,0.257 (inactive),0.178,-0.0048,-0.0127,0.275,-0.314,0.214,0.264,-0.53,-0.0017,0.223,0.0945,0.42,0.62,0.376,0.87,0.53,-0.0784,0.722 (inactive)
[N-]=[N+]=NCc1ccccc1[C@H]1OC(c2ccc(OCCCO)cc2)=N[C@@]1(Cc1ccccc1N=[N+]=[N-])C(=O)O,0.892,0.59 (inactive),0.297,0.0889,0.63,1.43,0.455,1.33,0.0332,1.14,2.02,1.2,1.03,0.899,1.21,0.134,-0.0184,0.0929,1.23,-4.21 (inactive)
COC(=O)C(CC#Cc1ccc2c(c1)[C@]1(C(=O)N2)[C@H](c2ccc(OCCO)cc2)N2[C@H](c3ccccc3)[C@H](c3ccccc3)OC(=O)[C@H]2[C@@H]1C(N)=O)C(=O)OC,0.734,-0.0003 (inactive),-0.209,-0.136,0.389,2.2,0.431,1.06,-0.907,1.14,2.32,1.21,0.307,0.858,0.0592,-0.379,-0.616,-0.269,0.397,-1.38 (inactive)
CCCN1C(=O)[C@@]2(c3ccc([N+](=O)[O-])cc3)CC(=O)N(C3CCCCC3)[C@@H]2c2ccc(CO)cc21,-0.328,2.02 (inactive),-0.15,-0.112,-0.139,0.361,-0.435,0.268,0.649,0.31,0.993,-0.281,0.584,-0.138,1.2,1.08,-0.755,0.466,0.198,0.289 (inactive)
C=C(CCCC)/C(=C/C[C@@H](OC(C)=O)c1cccc(OCCO)c1)c1cc(C(=O)OC)ccc1OC,0.119,0.303 (inactive),-0.0131,-0.168,0.561,-0.22,-0.247,0.71,-0.0137,-0.656,0.57,0.0538,0.0738,0.249,0.705,0.0923,1.63,1.08,0.617,-0.132 (inactive)
COc1ccc(NN2C(C(O)c3ccccc3)C=CC3C(=O)N(C4CCCCC4)C(=O)C32)cc1 (stereo not given),0.74,0.38 (inactive),0.147,-0.0047,0.749,2.67,0.4,1.32,-0.223,1.12,0.864,1.26,0.82,0.996,0.925,0.202,0.338,0.769,1.03,-0.684 (inactive)
Cc1ccc(S[C@]2(C(=O)NCC(C)C)CC(=O)N(C(C)C)[C@@H]2c2ccc(CO)cc2I)cc1,-0.0268,0.849 (inactive),-0.019,-0.057,0.56,1.07,0.801,-0.236,-0.802,-1.16,-1.38,-0.807,-0.0038,-0.942,-0.888,0.101,-0.294,-1.16,-0.353,-0.965 (inactive)
C=C1C(=O)C=C2CN(C(=O)c3ccccc3)[C@@](Cc3ccc(F)cc3)(C(=O)OC)[C@@H]12,1.03,0.114 (inactive),0.693,0.009,0.5,2.76,0.942,1.34,-0.775,1.14,1,1.18,0.69,1.03,1.25,-0.234,-3.17,-0.384,0.872,-25.6 (active)
CC1CC/C=C\[C@H]2OC34C=CCN(C(C)C)C(=O)[C@H]3N(C(C)CO)C(=O)[C@@H]4C2C(=O)O1 (stereo not given in full),0.702,0.439 (inactive),-0.162,-0.115,0.418,-0.406,-0.108,-0.26,-0.337,-0.0657,-0.112,-0.504,-0.205,-1.22,0.305,-0.455,0.501,0.572,0.748,-0.316 (inactive)
